Assay results from PubChem BioAssay AID2685 (National Center for Advancing Translational Sciences (NCATS), 2010).
In all, about 320,000 compounds went through this assay and about 2,100 (0.66%) were called active. Roughly 53% stayed inconclusive and do not appear here. Calls follow the shape of the dose curve; as a rule, active = well fitted inhibition curve with a large enough effect in the signal ratio, with a control signal flat (not every such curve was filed as active); inconclusive = small, poorly fitted or top-dose-only effect, or effect the other way, or a change in a side signal; inactive = flat fitted curve, though single readings scatter; the % refers to the signal ratio. The list comes from a sample in which actives are over-represented; it also holds similar structures and randomly drawn compounds.

Assay: qHTS Assay for Lipid Storage Modulators in Drosophila S3 Cells;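 as to cell number change: cells counted by Cell Tracker Red CMTPX staining in the red channel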; as to lipid storage change, negative = inhibition: % is scaled to controls: 0 for no effect and ±100 for the full control effect
Details: BODIPY lipid droplet fluorescence, 18-24 h, cells fed with added oleic acid; cell number change: measured here: cell count max response; series mostly up to 46.1 µM; lipid storage change, negative = inhibition: at the top concentration
Description: NIH Molecular Libraries Probe Production Centers Network [MLPCN] NIH Chemical Genomics Center [NCGC] MLPCN Grant: 1 R03 MH085686-01 Assay Submitter (PI): Beller, Mathias; Max-Planck-Institut fur Biophysikalische Chemie NCGC Assay Overview: Storing lipids as a reservoir for energy or the anabolism of elementary metabolites is a common feature of probably all cells and is conserved from bacteria to humans. The universal cellular lipid storage organelle is the so-called lipid storage droplet (LD). Although ubiquitous, LDs share a simple structure composed of a hydrophobic core that harbors the storage lipids, which is shielded by a droplet-specific phospholipid monolayer to which proteins are attached. The current model of LD biogenesis involves an incorporation of the lipid core into the membrane leaflets of the endoplasmic reticulum (ER) followed by a subsequent budding-like maturation of a LD, which ultimately pinches off. Once released, LD volume can increase by localized lipogenesis or fusion of existing droplet. Storage lipids are re-mobilized enzymatically by lipase activity. Lipase regulation in the adipocyte is heavily studied and involves multiple components including catecholamine signaling, the LD-associated proteins Perilipin and comparative gene identification (CGI-58) and at least two lipases named hormone sensitive lipase (HSL) and adipocyte triglyceride lipase (ATGL). LD regulation outside of the adipocyte is poorly understood and only few components are known. However, there is an urgent need to learn more about ectopic fat depots as mislocalized storage of lipids, for example in the liver or muscle, is an eminent health problem associated with insulin resistance or the metabolic syndrome. We developed a laser-scanning cytometer assay to enable 1,536-well screening and combined the results of the small molecules screen with an RNAi database based on lipid storage.
Triacsin C (Sigma-Aldrich T-4540), an inhibitor of long-chain fatty acyl CoA synthetase that blocks synthesis of triglycerides, was used as a positive control for lipid under-storage. A total of 23 nL of compound solution of different concentrations were transferred to the assay plates using a Kalypsys pin tool equipped with a 1,536-pin array containing 10-nL slotted pins (FP1S10, 0.457-mm diameter, 50.8 mm long; V&P Scientific). One microliter of oleic acid (400 uM) was added, and the plate was lidded with stainless steel rubber gasket lined lids containing pinholes. […] Fluorescence was detected by excitation of the fluorophores with a 488-nm laser on an Acumen Explorer (TTP Lab Tech). The total intensity in channel 2 (500-530 nm) reflected lipid droplet accumulation. Cells were detected using channel 3 (575-640 nm) with 5-um width and 100-um depth filters. The ratio of the number of objects in PMT channel 2 over the number of objects in PMT channel 3 was also calculated. Percent activity was computed relative to an internal control (100% inhibited lipid droplet deposition due to the presence of 20 uM Triacsin C), which was added to 32 wells/plate.
Potency is read from the fitted curve at half-maximal effect.

Which “lipid storage change, negative = inhibition” value does the source give for `CC(=O)Nc1ccc(S(=O)(=O)NCC(=O)OCC(=O)N2CCCc3ccccc32)cc1` here?
The value was 17.9% (inactive).

And the cell number change?
The cell number change was -6.74%.

With `CC1(C)COCN1C(=O)c1ccc(C#N)cc1` as the compound, how does the “lipid storage change, negative = inhibition” value read?
Its value is -2.88% (inactive).

And the cell number change?
The cell number change was 5.63%.

What does the source list for `O=C(Cn1nc(Cc2cccnc2)c2ccccc2c1=O)Nc1cccnc1Cl`?
lipid storage change, negative = inhibition: 3.38% (inactive); cell number change: 1.33%

What does the source list for `COc1cccc(-c2nc(=S)c3c(o2)CCCC3)c1`?
lipid storage change, negative = inhibition: 2.96% (inactive); cell number change: 9.57%

With `N=c1oc2c3c4c(cc2cc1C(=O)Nc1ccccc1)CCCN4CCC3` as the compound, how does the Potency read?
Its Potency is 5.8 µM (active).

What about the cell number change of the same compound?
The cell number change was 5.35%.

With `COc1ccc(Cl)cc1NC(=O)C1CCCN(S(=O)(=O)c2cccc3nonc23)C1` (stereo not given) as the compound, how does the “lipid storage change, negative = inhibition” value read?
The value was 6.59% (inactive).

And the cell number change?
The cell number change was 8.35%.

What does the source list for `Cc1ccc(NC(=O)c2ccccc2OCc2c(C)noc2C)cc1S(=O)(=O)N(C)C`?
lipid storage change, negative = inhibition: 3.93% (inactive); cell number change: -11.7%

What does the source list for `CCCCN(CC)C(=O)c1n[nH]c(=O)c2ccccc12`?
Potency: 29.1 µM (active); cell number change: -6.59%

With `Nc1nc(CN2CCc3ccccc3C2)nc(Nc2ccccc2)n1` as the compound, how does the “outcome” value read?
The value was “inactive”.

Which Potency does the source give for `Cc1ccccc1OCCC(=O)Nc1ccccc1C(=O)N1CCCCC1` here?
The Potency was 5.8 µM (active).

What about the cell number change of the same compound?
Its cell number change is -4.28%.

What does the source list for `O=C(/C=C/c1cccnc1)c1ccc([N+](=O)[O-])cc1`?
lipid storage change, negative = inhibition: -21.5% (inactive); cell number change: 10.1%

For `CCCOC(=O)CCCC[C@H]1SC[C@@H](NC(=O)OC)[C@H]1NC(=O)OC`, which “outcome” value is on record?
Its value is “inactive”.

And the cell number change?
Its cell number change is 5.48%.

For `O=C(COC(=O)Cn1cnc2ccccc21)NCCC1=CCCCC1`, which “lipid storage change, negative = inhibition” value is on record?
The value was -86.9% (inactive).

What about the cell number change of the same compound?
Its cell number change is -15.3%.

What does the source list for `Cc1nc(C)c(C(=O)NCCC(c2ccccc2)c2ccccc2)o1`?
lipid storage change, negative = inhibition: -5.08% (inactive); cell number change: -16.5%

What does the source list for `COc1ccc(-c2cc(=O)oc3cc(OCc4nn[nH]n4)ccc23)cc1`?
lipid storage change, negative = inhibition: 11.3% (inactive); cell number change: 14.9%

Which “lipid storage change, negative = inhibition” value does the source give for `COc1ccccc1C1=Nn2c(COc3ccccc3)nnc2SC1` here?
The value was 8.35% (inactive).

What about the cell number change of the same compound?
Its cell number change is 23.6%.

For `COc1ccc(S(=O)(=O)NCCc2c[nH]c3ccc(Cl)cc23)cc1`, which Potency is on record?
The Potency was 20.6 µM (active).

For `COCCn1nnnc1C(c1ccccn1)N1CCN(c2cccc(C)c2C)CC1` (stereo not given), which “lipid storage change, negative = inhibition” value is on record?
The value was 3.18% (inactive).

What about the cell number change of the same compound?
Its cell number change is 1.34%.

What does the source list for `CCOC(=O)C(CCCOc1cccc(OC)c1)C(=O)OCC`?
lipid storage change, negative = inhibition: 0.495% (inactive); cell number change: -10.4%

With `COCc1nnc(NS(=O)(=O)c2ccc([N+](=O)[O-])cc2)s1` as the compound, how does the Potency read?
Its Potency is 25.9 µM (active).

What about the cell number change of the same compound?
Its cell number change is 7.28%.

Which results are given for `Cc1ccccc1NCN1C(=O)C2CCC(C)(C1=O)C2(C)C` (stereo not given)?
lipid storage change, negative = inhibition: -4.09% (inactive); cell number change: -11.4%

Which results are given for `CN(C)c1ccc(C(=O)/C=C/c2cccnc2)cc1`?
lipid storage change, negative = inhibition: -2.87% (inactive); cell number change: -3.58%

With `C=CCn1c(C)cc(C(=O)COC(=O)c2ccc(N)c([N+](=O)[O-])c2)c1C` as the compound, how does the “lipid storage change, negative = inhibition” value read?
Its value is 13.4% (inactive).

And the cell number change?
The cell number change was 5.39%.

With `COc1ccccc1C1(CC(=O)Nc2nccs2)CCOC(C(C)C)C1` (stereo not given) as the compound, how does the “lipid storage change, negative = inhibition” value read?
The value was -11.8% (inactive).

Which “lipid storage change, negative = inhibition” value does the source give for `CN1CCN(C(=O)/C=C/c2ccc([N+](=O)[O-])cc2)CC1` here?
Its value is -0.257% (inactive).

What about the cell number change of the same compound?
The cell number change was -5.05%.

With `O=C(Nc1ccc(OCC(=O)N2CCOCC2)cc1)c1cncc(Br)c1` as the compound, how does the “lipid storage change, negative = inhibition” value read?
The value was -3.23% (inactive).

And the cell number change?
The cell number change was 9.01%.

Which results are given for `CC1(C)CSC(=NCc2ccccc2)N1C(=O)c1cccc([N+](=O)[O-])c1`?
lipid storage change, negative = inhibition: 8.87% (inactive); cell number change: 13.5%

For `CCOC(=O)C1(Cc2ccccc2C(F)(F)F)CCN(C2CCN(C(C)=O)CC2)CC1`, which “outcome” value is on record?
Its value is “inactive”.

And the cell number change?
Its cell number change is 11.4%.

What does the source list for `CC12C(=O)N(NC(=O)c3ccncc3)C(=O)C1C1C=CC2C1` (stereo not given)?
lipid storage change, negative = inhibition: 9.21% (inactive); cell number change: 6.42%

Which “lipid storage change, negative = inhibition” value does the source give for `Cc1ccc(N2CCN(S(=O)(=O)N3CCCCC3)CC2)c(C)c1` here?
Its value is -0.445% (inactive).

And the cell number change?
Its cell number change is 18.1%.

With `CC(=O)Nc1ccc(Nc2nc(-c3sc(NC(C)=O)nc3C)cs2)cc1` as the compound, how does the Potency read?
Its Potency is 20.6 µM (active).

What about the cell number change of the same compound?
Its cell number change is -25.9%.

Which results are given for `O=C1/C(=C\c2ccco2)CCC/C1=C\c1ccco1`?
Potency: 20.6 µM (active); cell number change: -21.3%

For `CCN(c1ccccc1)S(=O)(=O)c1cc2c(cc1C)n(C)c(=O)c(=O)n2C`, which Potency is on record?
The Potency was 8.2 µM (active).

And the cell number change?
The cell number change was -9.51%.

With `Fc1cccc(Cl)c1Cn1nnc2c(NCc3ccccn3)ncnc21` as the compound, how does the “outcome” value read?
Its value is “inactive”.

And the cell number change?
Its cell number change is -17.4%.

With `Cc1ccc(-c2ccc(S(=O)(=O)N3CCCC3)cc2)cc1` as the compound, how does the “outcome” value read?
Its value is “inactive”.

Which “outcome” value does the source give for `CC(=O)c1c(C)[nH]c(C(=O)NCc2cccs2)c1C` here?
The value was “inactive”.

For `CCOC(=O)C1=C(CN2CCN(C(=O)c3ccco3)CC2)NC(=O)NC1c1ccc(F)cc1` (stereo not given), which “outcome” value is on record?
The value was “inactive”.

What about the cell number change of the same compound?
The cell number change was -24.3%.

Which results are given for `O=S(=O)(NCC(c1ccco1)N1CCN(c2ccccc2)CC1)c1ccc(F)cc1` (stereo not given)?
lipid storage change, negative = inhibition: 8.16% (inactive); cell number change: 9.35%

With `CCc1ccc(N2C(=O)C3NN=C(C(=O)OCc4ccccc4)C3C2=O)cc1` (stereo not given) as the compound, how does the “lipid storage change, negative = inhibition” value read?
The value was -5.22% (inactive).

What about the cell number change of the same compound?
Its cell number change is 22.8%.

Which “lipid storage change, negative = inhibition” value does the source give for `COC(=O)C1=CN(c2cccc(C(F)(F)F)c2)C=C(C(=O)OC)C1c1ccc(O)c(OC)c1` here?
The value was 2.64% (inactive).

What about the cell number change of the same compound?
The cell number change was -17.2%.

What does the source list for `COc1ccc(Cl)cc1NC(=O)COC(=O)CCNC(C)=O`?
lipid storage change, negative = inhibition: 11.9% (inactive); cell number change: 0.288%

With `COc1ccc(NC(=O)c2ccc3c(c2)n(C)c(=O)n3C)cc1` as the compound, how does the “lipid storage change, negative = inhibition” value read?
Its value is 25.3% (inactive).

And the cell number change?
Its cell number change is -1.07%.

For `C=CCNC(=S)N1CC2(C)CN(C(=S)NCC=C)CC(C)(C1)C2=O`, which “lipid storage change, negative = inhibition” value is on record?
The value was -3.79% (inactive).

What about the cell number change of the same compound?
The cell number change was 9.2%.

For `Cc1ccc(S(=O)(=O)NNC(=O)c2csnn2)cc1`, which “lipid storage change, negative = inhibition” value is on record?
The value was -10.6% (inactive).

What does the source list for `Cc1cc(=O)n2nc(N3CCC(C(=O)NCCc4ccccc4)CC3)sc2n1`?
lipid storage change, negative = inhibition: 16.9% (inactive); cell number change: 7.93%

Which results are given for `CCOC(=O)Cc1csc(NC(=O)c2ccc(F)cc2)n1`?
lipid storage change, negative = inhibition: 0.5% (inactive); cell number change: 5.42%

What does the source list for `CCN(CC(=O)NCc1ccc(F)cc1)C(=O)c1ccc(COc2ccccc2)cc1`?
lipid storage change, negative = inhibition: 7.05% (inactive); cell number change: 2.25%

For `CCOC(=O)c1c(NC(=O)CN2C(=O)NC3(CCCCC3C)C2=O)sc(C)c1C` (stereo not given), which “lipid storage change, negative = inhibition” value is on record?
Its value is 1.6% (inactive).

What about the cell number change of the same compound?
The cell number change was -4.46%.
